The campaign covered roughly 48,000 compounds. About 13,000 (27%) showed an effect of 50% or more. The list shows a part of the results.

This assay deals with Wolbachia pipientis. In words: Anti-Wolbachia Cell-Based Screen. It is filed as functional. Further details: scale not given: in the data most compounds retested in dose-response had high values. The conditions noted are these: 5 µM.
Take `O=c1n(Cc2ncccn2)nc(C2CCNCC2)n1-c1ccccc1`: the “Percent Effect” value is listed as 0.768%.

As to `O=C(CN1CCOC1=O)N(Cc1ccccc1)Cc1nccs1`, the “Percent Effect” value came to 101.3%.

Consider `O=C(c1cc2c(s1)CCC2)N1CCCC1Cn1cccn1` (centres undefined), for which the “Percent Effect” value is listed as 111%.

In the case of `CCc1ocnc1C(=O)N1CCOC(c2nc(C(C)C)n[nH]2)C1` (centres undefined), the “Percent Effect” value is 114.1%.

On to `COc1ccc(C(CO)NC(=O)Nc2cccnc2)cc1` (centres undefined), for which the “Percent Effect” value worked out at -17.84%.

With `CC(C)C(Sc1nnc(C2CC2)n1C1CC1)C(=O)NCc1cccnc1` (centres undefined), the “Percent Effect” value stood at 2.12%.

With `CC(C)(C)NC(=O)Cn1cc(C(N)=O)c(-c2ccccc2)n1`, the “Percent Effect” value is on record as 6.588%.

For the molecule `COc1ccc(CN2CCn3cc(Cn4cccn4)nc3C2)cc1.O=C(O)C(F)(F)F`, the “Percent Effect” value was -6.787%.

For `N#CCc1ccc(OCC(=O)NS(=O)(=O)c2cccs2)cc1`, the “Percent Effect” value amounted to 5.016%.

As for `N#Cc1ccc(OC2CCN(C(=O)c3cncc(Br)c3)CC2)nc1`, the “Percent Effect” value is 3.966%.

As for `Cc1nc(C)c(CNCc2nnc3n2CCCC3C(F)(F)F)s1` (centres undefined), the “Percent Effect” value is -2.721%.

As for `CC(C)(C)c1n[nH]c(C2CN(C(=O)c3ccsc3)CCO2)n1` (centres undefined), the “Percent Effect” value is -3.296%.

On to `Cc1ccc2cc(C3(O)CCN(C(=O)CSC(C)C)CC3)ccc2n1`, for which the “Percent Effect” value is 8.492%.

For the molecule `Cc1ccc(-c2noc([C@@H]3Cc4nc[nH]c4CN3)n2)cc1`, the “Percent Effect” value was found to be 1.545%.

Take `CSC(C)C(=O)NCCC(=O)N1CCN(c2ccccn2)CC1` (centres undefined): the “Percent Effect” value is on record as 112.5%.

As to `COc1ccc(CN2C[C@@H]3CCCO[C@@H]3[C@H](NS(C)(=O)=O)C2)cc1.O=C(O)C(F)(F)F`, the “Percent Effect” value is recorded as -19.78%.

As for `COc1ccc(CNC(=O)Nc2ccc(=O)n(C)c2)cc1`, the “Percent Effect” value was -2.437%.

Turning to `NCc1ccnc(Oc2ccccc2)c1`, the “Percent Effect” value is given as 91.83%.

Turning to `O=C(CCn1ccc2ncccc2c1=O)N1CCCC1`, the “Percent Effect” value is reported as -7.075%.

`Cc1noc(C)c1CN1CCC(NC(=O)OC(C)(C)C)CC1`: the “Percent Effect” value is recorded as -1.462%.

On to `CCOCCCC(=O)NS(=O)(=O)c1ccc(C)s1`, for which the “Percent Effect” value is listed as -11.1%.

Consider `Cc1ccc(CN2CCS(=O)(=O)C(C)(C)C2)cc1C`, for which the “Percent Effect” value was determined as 113.6%.

Consider `N#Cc1cn[nH]c1NCc1cc(Cl)cc(Cl)c1O`, for which the “Percent Effect” value is given as 77.61%.

Turning to `CN(C)C(C(=O)NCC1(C)COC1)c1cccc(F)c1` (centres undefined), the “Percent Effect” value came out at 3.319%.

With `CN(C)C(=O)N1CC[C@@H](c2ccc3ccccc3c2)[C@H](O)C1`, the “Percent Effect” value was determined as 2.148%.

In the case of `Cc1csc(NC(=O)C2(C)CN(C)CCO2)n1` (centres undefined), the “Percent Effect” value was 103.9%.

Take `CC(C)N1CCCn2nc(C(=O)NCCc3c[nH]cn3)cc2C1`: the “Percent Effect” value amounted to -16.95%.

With `O=C(Cc1cccc(F)c1F)NC1COc2ccccc2C1=O` (centres undefined), the “Percent Effect” value is recorded as 2.844%.

As to `O=C(Nc1ccccc1CCO)c1cccc(CN2CC[C@H](O)C2)c1`, the “Percent Effect” value is on record as -8.564%.

Turning to `Cc1cccnc1CN(C)C(C(=O)O)c1ccc(-c2ccn[nH]2)cc1` (centres undefined), the “Percent Effect” value is -12.44%.

Take `Cn1ccnc1C1CCCN(C(=O)c2cc(F)cc(F)c2)C1` (centres undefined): the “Percent Effect” value turned out to be 106.9%.

For `Cc1nnc(N2CC[C@H](OCC3CC3)[C@@H](Cc3ccccc3)C2)s1.O=C(O)C(F)(F)F`, the “Percent Effect” value stood at -12.39%.

For the molecule `O=C(O)CCc1nc2nccc(C(F)(F)F)n2n1`, the “Percent Effect” value is on record as 112.1%.

With `CCc1nc(CNC(C)c2cccc(N3CCCC3=O)c2)cs1.Cl` (centres undefined), the “Percent Effect” value is given as 4.92%.

For `COc1cccc(S(=O)(=O)CCN2CCCN(C(C)=O)CC2)c1`, the “Percent Effect” value came to -4.305%.

As for `Cc1cc(N2CCCN(C(=O)Cc3cccnc3)CC2)ccn1`, the “Percent Effect” value is given as -24.68%.

For `CCN1C(=O)[C@]2(CC[C@@H]3CN(S(=O)(=O)CC(C)C)C[C@@H]32)N=C1C`, the “Percent Effect” value is -19.96%.

Turning to `O=C(Nc1ccccc1OCCc1ccccn1)NC1CCOCC1`, the “Percent Effect” value is given as -2.172%.

`CN1CCN(Cc2cn3c(n2)CNCC3)CC1.Cl.Cl.Cl`: the “Percent Effect” value is -6.492%.

Regarding `CSc1cccc(CN2CCC(CCC(=O)NCCN(C)C)CC2)c1`, the “Percent Effect” value is on record as -5.054%.

With `CCN1CCCC(O)(CNCc2ccc3c(c2)OCO3)C1` (centres undefined), the “Percent Effect” value was -9.558%.

Take `Cc1cc(C(=O)N2CCC(C)CC2)ccc1NS(C)(=O)=O`: the “Percent Effect” value is on record as 7.517%.

In the case of `O=C(c1cc2c(s1)CCOC2)N1CCCCC1Cn1cccn1` (centres undefined), the “Percent Effect” value worked out at 96.86%.

In the case of `CNC(=O)[C@@]12CCO[C@@H]1CCN(S(=O)(=O)c1ccccc1C)C2`, the “Percent Effect” value is -56.15%.

Turning to `O=C(CCc1ccc2c(c1)OCO2)N1CCCCC1Cn1cccn1` (centres undefined), the “Percent Effect” value was 137.4%.

With `O=C(COc1cc(Cl)cc(Cl)c1)NCc1nncn1C1CC1`, the “Percent Effect” value came out at 2.768%.

Regarding `Cc1ccc(F)cc1C(=O)OCC1CCCN1C(N)=O` (centres undefined), the “Percent Effect” value stood at 7.06%.

On to `O=C(Cc1ccccc1O)NC1CCCN(c2ccccc2F)C1=O` (centres undefined), for which the “Percent Effect” value is given as 90.3%.

Consider `Cn1c(Cn2ccnc2)nnc1C1CCN(C(=O)c2ccncc2)CC1`, for which the “Percent Effect” value is reported as 74.15%.

In the case of `CC(C)Nc1ncccc1C(=O)NC1CC(=O)N(CC(F)(F)F)C1` (centres undefined), the “Percent Effect” value is 5.646%.

Consider `CN1C(=O)CO[C@H]2CN(C(=O)Nc3ccc(F)cc3)C[C@H]21`, for which the “Percent Effect” value turned out to be -3.92%.

`CCN(CC1CN(CCc2ccccn2)CCO1)c1cccnn1` (centres undefined): the “Percent Effect” value is -0.8374%.

Take `CC(=O)N1CCCCC1c1nc2c(c(NC3CCCC3)n1)CN(C)CC2` (centres undefined): the “Percent Effect” value is reported as 71.52%.

`Cc1cc(C(=O)N(C)Cc2ccccc2OCC(C)C)cc(=O)[nH]1`: the “Percent Effect” value came to 5.839%.

In the case of `O=C(O)C(F)(F)F.O=C(O)C(F)(F)F.c1c(CN2CCCC2)nc2n1CCN(CC1CC1)C2`, the “Percent Effect” value was -6.407%.

With `O=C(Nc1cccnc1)c1ccc(-n2cncn2)nn1`, the “Percent Effect” value turned out to be 4.763%.

In the case of `CN(C)c1ccc(CC2COCCN(Cc3nccn3C)C2)nn1` (centres undefined), the “Percent Effect” value was determined as 107.3%.

With `Cc1ncncc1C(=O)N1CCCN(Cc2cnn(C(C)C)c2)CC1`, the “Percent Effect” value is given as -23.75%.

For the molecule `Cc1cc(CC(=O)NC(C)c2ccc(OCC3CC3)c(F)c2)n[nH]1` (centres undefined), the “Percent Effect” value is given as -4.858%.
